POLK inh = blocks human DNA polymerase kappa activity; Potency, µM (series often up to 107 µM), for inactives: top-dose activity, negative = inhibition, actives largely listed as inhibitors; AID 588579; purified Pol kappa, fluorescent DNA synthesis assay, 10 min; Q9UBT6; hit rate 0.53% among 400,000; note: % is set by controls: 0 for no effect and ±100 for the full control effect
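Pol kappa 10 nM + cpd, 15 min RT; start w/ substrate 50 nM final; fluorescence kinetic read, 0 and 10 min. Neg ctrl: buffer, no enzyme.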
FEN1 inh = blocks human flap endonuclease 1; hit rate 0.35% among 390,000; AID 588795; Recombinant FEN1 flap cleavage, fluorescence, 15 min; P39748; Potency, µM (doses to about 114 µM), inactives show top-dose activity change, negative = inhibition, usual class: inhibitors; note: % is set by controls: 0 for no effect and ±100 for the full control effect; nearly all actives have a fitted effect of over 65% in size
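FEN1 at 10 nM, compound pretreatment for 15 min (room temperature), 50 nM final substrate to initiate; endpoint reads at 0 and 15 min; DMSO-only plates used as vehicle background.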
POLI inh = inhibitors of human DNA polymerase iota. Potency, µM (top dose mostly 115 µM), for inactives: at the top dose activity, negative = inhibition, usual class: inhibitors. Pol iota fluorescent replication assay, 10 min. hit rate 1% among 390,000. AID 588590
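Fluorescent replication assay read twice, at 0 min and 10 min after adding 50 nM (final) substrate. Enzyme (10 nM) and compounds were first incubated 15 min at room temperature; enzyme-free buffer wells were negative controls.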
WRN inhibitor = blocks human WRN helicase | Q14191 | hit rate 0.46% among 360,000 | AID 651768 | Potency, µM (top dose mostly 114 µM), for the others: at the highest dose activity change, negative = inhibition, actives largely listed as inhibitors | WRN helicase unwinding, fluorescent forked duplex, kinetic; note: % is set by controls: 0 for no effect and ±100 for the full control effect; nearly all actives have a fitted effect of over 55% in size
Target sequence (Q14191 whole entry, looked up): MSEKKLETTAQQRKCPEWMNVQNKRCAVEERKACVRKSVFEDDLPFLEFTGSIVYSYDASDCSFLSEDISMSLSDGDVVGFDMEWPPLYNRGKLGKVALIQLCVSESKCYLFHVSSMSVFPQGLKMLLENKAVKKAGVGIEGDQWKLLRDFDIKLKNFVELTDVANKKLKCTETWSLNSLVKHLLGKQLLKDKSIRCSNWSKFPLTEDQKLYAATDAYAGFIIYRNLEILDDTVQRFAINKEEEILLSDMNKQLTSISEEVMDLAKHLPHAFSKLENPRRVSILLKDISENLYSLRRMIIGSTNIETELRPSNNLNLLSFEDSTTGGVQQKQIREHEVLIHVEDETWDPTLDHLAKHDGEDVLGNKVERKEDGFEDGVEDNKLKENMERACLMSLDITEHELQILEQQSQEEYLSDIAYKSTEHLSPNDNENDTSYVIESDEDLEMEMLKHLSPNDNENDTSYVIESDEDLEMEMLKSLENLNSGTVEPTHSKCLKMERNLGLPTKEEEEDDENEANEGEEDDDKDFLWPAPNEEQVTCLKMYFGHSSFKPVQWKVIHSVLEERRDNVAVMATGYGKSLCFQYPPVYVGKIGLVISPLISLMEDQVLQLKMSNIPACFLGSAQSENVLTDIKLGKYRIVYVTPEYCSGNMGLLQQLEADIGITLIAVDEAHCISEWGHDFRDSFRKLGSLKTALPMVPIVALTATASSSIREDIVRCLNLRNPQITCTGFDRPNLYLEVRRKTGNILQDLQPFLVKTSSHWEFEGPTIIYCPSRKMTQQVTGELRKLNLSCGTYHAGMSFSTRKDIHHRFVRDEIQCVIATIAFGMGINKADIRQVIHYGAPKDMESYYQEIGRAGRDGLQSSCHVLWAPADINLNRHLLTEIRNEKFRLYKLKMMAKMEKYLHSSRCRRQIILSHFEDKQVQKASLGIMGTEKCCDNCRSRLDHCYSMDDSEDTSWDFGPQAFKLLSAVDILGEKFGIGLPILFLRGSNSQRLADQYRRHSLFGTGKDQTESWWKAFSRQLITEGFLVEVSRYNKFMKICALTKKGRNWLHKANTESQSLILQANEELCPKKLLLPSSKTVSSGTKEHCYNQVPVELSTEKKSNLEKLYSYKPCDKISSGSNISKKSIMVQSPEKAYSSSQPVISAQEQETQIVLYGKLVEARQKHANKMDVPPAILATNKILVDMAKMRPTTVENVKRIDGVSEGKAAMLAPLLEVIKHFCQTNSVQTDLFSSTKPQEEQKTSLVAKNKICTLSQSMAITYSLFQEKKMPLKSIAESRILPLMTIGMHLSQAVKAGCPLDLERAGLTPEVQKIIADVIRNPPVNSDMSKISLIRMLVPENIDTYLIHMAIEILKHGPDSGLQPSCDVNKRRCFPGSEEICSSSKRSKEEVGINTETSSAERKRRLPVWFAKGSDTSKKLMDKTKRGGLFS
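Enzyme (20 nM final) and test compound sit together 15 min at room temperature before substrate addition. Substrate is a single-forked duplex oligonucleotide (100 nM) labelled with fluorophore and quencher, with 2 mM ATP; helicase unwinding raises red fluorescence, read kinetically.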
POLH inh = DNA polymerase eta (human) inhibition | hit rate 1.2% among 390,000 | Potency, µM (doses to about 114 µM), inactives show at the top dose activity change, negative = inhibition, hits mostly inhibitors | recombinant Pol eta, fluorescent DNA replication assay | Q9Y253; note: % is set by controls: 0 for no effect and ±100 for the full control effect
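Pol eta at 10 nM preincubated with compounds 15 min at room temperature; reaction started with fluorescent substrate (50 nM final) and read kinetically at 0 and 10 min.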
POLB inh = blocks human DNA polymerase beta activity. P06746. Pol beta primer extension/strand displacement, fluorescence kinetic. Potency, µM (titrated, usually from 114 µM), for the others: at the highest dose activity change, negative = inhibition, actives largely listed as inhibitors. hit rate 1.3% among 340,000. AID 485314; note: % is set by controls: 0 for no effect and ±100 for the full control effect
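Preincubation: enzyme (10 nM) with compound, 15 min, RT. Reaction: substrate added to 50 nM final. Reads: 0 and 10 min. Analysis: normalized, Hill fit.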
An asterisk follows results filed as active; ? = inconclusive; nt = not tested or not shown; ! = a repeat was not active; [ ] = dose if it differs, or a comment. Hits are enriched below; roughly 2.4% of the tested compounds scored in any of these assays. Calls come from the whole dose curve; as a rule, active = well fitted curve in the direction sought with a large enough effect; inconclusive = small, poorly fitted or top-dose-only effect, or another doubt; inactive = no such curve, though single readings can be large; an effect the other way counts as inactive or inconclusive. Potency is the fitted concentration of half-maximal effect.

SMILES	POLK inh	FEN1 inh	POLI inh	WRN inhibitor	POLH inh	POLB inh
CCCNC(=O)c1ccc(Cl)cc1Cl	0%	1%	4%	5%	-28%	20µM*
COC(=O)C(NC(=O)CC(C)C)(Nc1nc2c(s1)CCCC2)C(F)(F)F (configuration not stated)	-7%	11%	6%	nt	-11%	-2%
Cc1sc2nc3c4ccccc4c(NCc4ccco4)nn3c(=O)c2c1C	-19%	-21%	-1%	?	?	11µM*
C#C[C@]1(OC(C)=O)CC[C@H]2[C@@H]3CCC4=C/C(=N/O)CC[C@@H]4[C@H]3CC[C@@]21CC	-4%[19.4 µM]	nt	nt	nt	nt	nt
O=C(CSc1nc2ccccc2s1)NC(=O)NCc1ccco1	-25%	-12%	-13%	-9%	-7%	22µM*
Cc1c(NS(=O)(=O)c2cccc(C(=O)O)c2)c(=O)n(-c2ccccc2)n1C	-1%	-5%	50µM*!	8%	-9%	73%
O=Nc1c2cc(-c3ccccc3)[nH]nc-2c2ccccc12	-6%	-19%	-6%	-4%	-8%	40µM*
Cc1ccc2nc(-c3ccc(NC(=O)c4ccco4)cc3)[nH]c2c1	-29%	?	?	-31%	?	25µM*
C=CC1=C(C)C2=NC1=CC1=NC(=CC3=NC(=CC4=NC(=C2)C(C)=C4CCC(=O)O)C(CCC(=O)O)=C3C)C(C=C)=C1C.[Zn]	3.5µM*	nt	nt	nt	nt	nt
CC1CCCCN1C(=O)COC(=O)c1ccc(S(C)(=O)=O)c([N+](=O)[O-])c1 (configuration not stated)	-8%	15%	?	nt	nt	nt
Cc1cc(C)cc(OCC(=O)Nc2nc3c(s2)CC(C(C)(C)C)CC3)c1 (configuration not stated)	-3%	3%	22%	nt	-4%	?
CC(=O)Nc1cc(NC(C)=O)cc(C(=O)N2CCCC3CCCCC32)c1 (configuration not stated)	79µM*	-20%	14µM*	?	22µM*	?
CCC(=O)O[C@H]1C(O[C@@H]2C(C)[C@H](O[C@H]3C[C@@](C)(OC)C(O)C(C)O3)C(C)C(=O)OC(CC)[C@@](C)(O)C(O)[C@H](C)C(=O)C(C)C[C@]2(C)O)OC(C)CC1N(C)C (some centres not stated)	32µM*	nt	nt	nt	nt	nt
Cc1sc(-n2c(C)cc(C=O)c2C)c(C(=O)O)c1C	-25%	5%	35µM*	-25%	50µM*	?
O=C(NCCSc1ccc(Br)cc1)c1ccc2nc[nH]c2c1	-37%	10%	20µM*	-32%	22µM*	40µM*
Cc1nnc2c3ccccc3nc(Nc3ccccc3C(=O)O)n12	-11%	?	-13%	nt	79µM*	-28%
CCCCCN(CCCCC)c1ccc(/C=C/c2ccnc3ccccc23)cc1	-11%	-14%	-23%	nt	nt	nt
CN(C)c1ccc(N=Cc2ccnc3ccccc23)cc1	2%	45µM*	?	nt	nt	nt
Cc1cc(=O)n(Cc2cccc(Cl)c2)c2c1c(C)nn2-c1ccccc1	-16%	20%	2%	nt	-16%	13%
NC(=O)c1cc[n+](CC2=C(C(=O)O)N3C(=O)[C@@H](NC(=O)[C@@H](c4ccccc4)S(=O)(=O)[O-])[C@H]3SC2)cc1	27µM*	40µM*	14µM*	nt	3.2µM*	10µM*
Cc1c(F)c(N2CCNC(C)C2)cc2c1c(=O)c(C(=O)O)cn2C1CC1 (configuration not stated)	5%[19.4 µM]	nt	nt	nt	nt	nt
CCOC(=O)c1c(Oc2ccc(C(C)=O)cc2)nnc(-c2ccccc2)c1-c1ccccc1	-17%	3%	-17%	nt	?	-9%
CCOC(=O)C1CCN(c2ncnc3c2cnn3-c2ccc(OC)cc2)CC1	-23%	-7%	11%	-19%	-7%	50µM*
Nc1cc(N)cc(N)c1	?	?	1.6µM*	nt	nt	nt
Cc1cc(C)c(NC(=O)CCn2c(=O)c3cccn3c3ccccc32)c(C)c1	-10%	-4%	51%	nt	-15%	-13%
SMILES	POLK inh	FEN1 inh	POLI inh	WRN inhibitor	POLH inh	POLB inh
Cc1ccc(N2C(=O)C(CC(=O)Nc3ccc(F)cc3)N(CCC3=CCCCC3)C2=O)cc1 (configuration not stated)	-7%	-26%	2%	nt	-12%	16%
C#CCOCCOCCOCCNc1nc(N2CCN(C(=O)CCCCCCCCCCNC(=O)[C@@H](CCSC)n3cc(CCO)nn3)CC2)nc(N2CCN(C(=O)CCCCCCCCCCNC(=O)[C@H]([C@@H](C)CC)n3cc(CCCCCN)nn3)CC2)n1	-15%	79µM*	?	?	?	nt
O=c1cnc2cncnc2n1Cc1ccccc1Cl	0%[60.1 µM]	nt	nt	nt	nt	nt
Cc1ccnc(N=O)c1	7%	50µM*	31%	4%	-15%	nt
COc1ccc(-c2nc3cncnc3n(-c3ccccc3)c2=O)cc1	11%[60.1 µM]	nt	nt	nt	nt	nt
CC(C)(C)n1ncc2c(=O)n(Cc3cccc(-c4ccccc4)c3)cnc21	3%	6%	20%	nt	nt	nt
O=C(c1ccc2c(=O)n(-c3ccccc3)c(=O)[nH]c2c1)N1CCN(Cc2cccs2)CC1	-1%	17%	18%	nt	nt	nt
COC(=O)[C@H](CC(C)C)NS(=O)(=O)NC(=O)OC(C)(C)C	8%	17%	16%	nt	nt	nt
[O-][n+]1ccccc1SSc1cccc[n+]1[O-]	2%[60.1 µM]	nt	nt	nt	nt	nt
C#C[C@]1(O)CC[C@H]2C3CCC4=Cc5oncc5CC4(C)C3CCC21C (some centres not stated)	nt	nt	?	nt	-2%[57.1 µM]	-13%[57.1 µM]
Cc1c(Cl)c([N+](=O)[O-])nn1CCCC(=O)Nc1c(Cl)cccc1Cl	2%	-1%	19%	8%	-8%	-27%
N#CCCn1c(=O)cnc2cnc(Oc3cccc(Cl)c3)nc21	0%[60.1 µM]	nt	nt	nt	nt	nt
CCc1ccc(C2CC(=O)N3CN(c4ccccc4)CSC3=C2C#N)cc1 (configuration not stated)	-18%	?	?	-22%[57.1 µM]	-3%	40µM*
CC1=NN(C(=O)c2ccncc2)C(=O)C1N=Nc1ccc2ccccc2c1 (configuration not stated)	?	?	89µM*	-1%[11.6 µM]	?	nt
Cc1cccc(OCC(=O)Nc2ccc(O)c(-c3nc4ccccc4o3)c2)c1	-19%	-2%	?	nt	nt	nt
Cc1cc(=O)cc(C)n1-c1ccc(Br)cc1	4%	-5%	44%	16µM*	-16%	-13%
CC(=O)c1c(C)[nH]c(C(=O)OCC(=O)c2c[nH]c3ccccc23)c1C	-6%	-18%	79µM*	8%	1%	nt
